Laboratory results reported in the OligoGym collection.

Each sequence was assayed against EGF (assay: pooled miR-30 sensor sort-seq; sequence = guide strand). Details: shRNA.
Also: reference of the scale not given here.

In order of falling sensor-assay potency score (higher = more potent):
1. TATATTACATACTCTCTCTTGC  0.906
2. TTCATTAACATCTTCACAGTAC  0.809
3. TTACTTACAATCTTGTAACTGA  0.581
4. TACTGTAATGATTCCTTCCTGT  0.571
5. TTAGTGATTATTTTGGAACGTT  0.208
6. TTGCAAACAAATTATGCTGTGT  0.205
7. TTGTCTTTCTAAATCCACCCAA  0.0842
8. TTGAGTAGGTGATTAGTCGTAG  0.0164
9. TAAATTTTGAAACTACTGGCAA  -0.0191
10. TTACATACTCTCTCTTGCCTTG  -0.0399
11. TAAATCACTCCTTCCAATCAGA  -0.116
12. TTAATTCTAACCATGTCCTTTC  -0.226
13. TTAGATCAACTTCACCACCTGC  -0.392
14. TCTTCTGACACTCTAGTCTTGG  -0.41
15. TATCGGGTGAGGAACAACCGCT  -0.49
16. TAATGTGGACAGAACCTCCATC  -0.544
17. TTCTGTAATGTTATCTTCTGAC  -0.544
18. TTCTCTGTTGTACTGAATCCAA  -0.8
19. AAACAAGTTGATGACATCGTTT  -0.985
20. TATCAGAACATAGTTTTCCATC  -1.09
21. TTGAGAATTGGCAAACAGCAAA  -1.09
22. TAAACCTTTCTACTGGATCAAC  -1.16
23. TTGACCAAATAACTTCTTCATT  -1.32
